D1 antagonist: blocks dopamine activation of the human D1 receptor | AID 504652 | P21728 | HEK293 TREx D1 cells, calcium flux, dopamine EC80; active compounds read low | activity change, negative = inhibition, % at 10 µM | hit rate 3.2% among 360,000; in the data active means activity change below about -30%; further: on the % scale 0 is the no-effect control and ±100 the full control effect
Target sequence (P21728 whole entry, looked up): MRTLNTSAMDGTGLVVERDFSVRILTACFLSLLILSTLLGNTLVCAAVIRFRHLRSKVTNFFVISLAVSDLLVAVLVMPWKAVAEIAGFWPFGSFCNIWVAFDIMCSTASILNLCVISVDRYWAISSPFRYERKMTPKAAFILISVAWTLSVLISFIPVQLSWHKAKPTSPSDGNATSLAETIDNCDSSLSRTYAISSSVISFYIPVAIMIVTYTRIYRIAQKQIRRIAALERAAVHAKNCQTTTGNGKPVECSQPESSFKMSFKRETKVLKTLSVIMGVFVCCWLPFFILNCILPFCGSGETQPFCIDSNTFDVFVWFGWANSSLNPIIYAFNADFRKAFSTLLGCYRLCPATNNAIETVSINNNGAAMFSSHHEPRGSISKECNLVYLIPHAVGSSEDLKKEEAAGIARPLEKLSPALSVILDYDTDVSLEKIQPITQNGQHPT
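Cells carrying a force-coupled, tetracycline-inducible human D1 receptor report calcium flux. Each well gets a 10 s baseline, compound with 180 s monitoring, then an EC80 dopamine stimulus with a second 180 s kinetic read.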
D3 ag: agonists of human D3 dopamine receptor. P35462. D3R DiscoveRx beta-arrestin cells, luminescence, 90 min. max activation, %. hit rate 0.58% among 410,000. AID 652048; in the data active means max activation above about 30%; further: 0% is about no effect
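Agonist mode: compounds and dopamine controls were applied to plated cells for 90 min at 37 degrees C after an overnight attachment at 1500 cells/well. Luminescent read-out followed 30 - 60 minutes at room temperature with DiscoveRx detection reagent.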
D3 antag: antagonists of human D3 dopamine receptor; D3R cells, DiscoveRx beta-arrestin luminescence, antagonist mode; active compounds read low; hit rate 2.5% among 360,000; max response, negative = inhibition, %; in the data active means max response below about -50%; inconclusive means no clear call, values can overlap the other calls; further: on the % scale 0 is the no-effect control and ±100 the full control effect
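Cells expressing the human receptor were seeded at 1500 cells/well, incubated overnight at 37 degrees C in 5% CO2, then exposed to library compounds with dopamine controls for 90 minutes at 37 degrees C before luminescent detection.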
D1 ag: activates the human D1 dopamine receptor; P21728; HEK293 T-REx D1 cells, calcium flux, agonist mode; activation, % at 2 µM; hit rate 1% among 360,000; AID 504660; in the data active means activation above about 30%; further: 0% is about no effect
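Agonism was scored from calcium flux recorded over 180 s (1 read/s) after pintool compound addition, following a 10-cycle baseline. Cells were inducible force-coupled HEK293 TREx D1, plated overnight at 30 C and loaded with no-wash calcium dye.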
D1 PAM: human D1 dopamine receptor positive modulation; P21728; HEK293 TREx D1 cells, calcium flux, dopamine EC20 potentiation; potentiation, % at 10 µM; hit rate 0.036% among 360,000; AID 504651; in the data active means potentiation above about 30%; further: 0% is about no effect
The depositor's hits bear a star; ? = inconclusive; nt = no result shown; ! = not active in a repeat. Shown are actives, neighbours in structure and some others; about 6.1% of the full set was active somewhere.

SMILES | D1 antagonist | D3 ag | D3 antag | D1 ag | D1 PAM
O=S(=O)(NCc1ccc(F)cc1)c1ccc(N2CCCCS2(=O)=O)cc1 | 7 | -3 | nt | 10 | 0
Cc1nc2cc(-c3ccc(F)cc3)[nH]n2c(=O)c1C | 6 | -2 | -16 | 3 | -2
Cc1cccc(OCC(O)Cn2c(=N)n(Cc3ccccc3)c3ccccc32)c1 (stereo unspecified) | -3 | 4 | 0 | 68* | -4
CC(C)C(=O)OC/C(O)=C(\C#N)c1nc2ccccc2[nH]1 | -25 | 4 | 9 | 2 | -6
CCn1cc([N+](=O)[O-])c(C(=O)N2N=C(c3ccc4ccccc4c3)CC2c2cc(Br)ccc2O)n1 (stereo unspecified) | 0 | 2 | -61* | 3 | 7
COc1ccc(NC(=O)C2CCCN(c3nnc(C)c4c(C)n(-c5ccccc5)nc34)C2)cc1Cl (stereo unspecified) | 4 | 7 | nt | 3 | 0
O=C(CN1CCCC1)Nc1ccc2c(c1)CCC2 | 11 | -10 | -23 | 2 | 6
Clc1ccc(OCCN2CCOCC2)cc1Cl | -6 | 1 | -66* | 5 | 2
S=c1[nH]nc(-c2ccc3ccccc3n2)n1-c1cc(Cl)cc(Cl)c1 | -26 | 4 | -1 | 41* | -11
COc1ccc(NC(=O)CCS(=O)(=O)c2ccc(Br)s2)cc1 | -37* | -1 | 5 | 0 | -4
Cc1ccc2oc(C(=O)Nc3sc4c(c3C(=O)NCc3cccnc3)CCCC4)cc(=O)c2c1 | -6 | -12 | nt | 2 | -1
Cc1nc(-c2ccc(S(=O)(=O)N(C)Cc3ccccc3)cc2)co1 | -4 | 1 | nt | 1 | -4
COc1cc(/C=C2\SC(=S)N(NS(=O)(=O)c3ccccc3)C2=O)ccc1O | -3 | -1 | -5 | 44* | 0
CCOc1ccccc1NC(=O)C(C)N(c1ccccc1)S(C)(=O)=O (stereo unspecified) | 5 | 37* | nt | -2 | -3
O=C(CSc1ncc2c(n1)-c1ccccc1N(Cc1ccc(F)cc1)S2(=O)=O)c1ccc(Cl)cc1 | 1 | 10 | nt | 5 | 1
CN(C)S(=O)(=O)c1cccc(CSCc2cccc(S(=O)(=O)N(C)C)c2)c1 | -36* | -3 | 22 | 23 | -8
COc1ccc(C2C(C(=O)Nc3ccccc3)=C(C)Nc3c(C(=O)Nc4ccccc4)cnn32)cc1 (stereo unspecified) | 8 | -21 | nt | 1 | -1
CCOC(=O)NC(NC(=S)Nc1ccc(OCC)cc1)C(Cl)(Cl)Cl (stereo unspecified) | -25 | 0 | -8 | 4 | -8
COc1ccc(Br)c(C(=O)Nc2cc3c(cc2N2CCCCC2)n(C)c(=O)c(=O)n3C)c1 | -2 | 17 | nt | 7 | 0
Cc1ccc(N(CC(=O)N/N=C/c2cc(C)n(-c3ccccc3C)c2C)S(C)(=O)=O)cc1 | -30* | -18 | -19 | 0 | -9
O=C(NCCCN1CCOCC1)c1ccc(CS(=O)(=O)Cc2ccccc2Cl)o1 | -45* | -13 | -25 | 2 | 1
Cn1c(-c2ccc(F)cc2)cnc1NCc1ccc(C#N)cc1 | -1 | -1 | -73* | 13 | -7
COc1ccc(CCNc2ncnc3c2nnn3C)cc1 | nt | -2 | nt | 22 | -3
Fc1ccc(C2=CC(c3ccc(Br)o3)n3ncnc3N2)cc1 (stereo unspecified) | -22 | 5 | 11 | 7 | 2
COc1cc([N+](=O)[O-])cc(/C=N/NC(=O)Cn2nccc2C)c1O | -1 | -12 | -53* | 1 | -6
SMILES | D1 antagonist | D3 ag | D3 antag | D1 ag | D1 PAM
CCCCCOc1ccc(C(=O)N(Cc2ccccc2)C2CCS(=O)(=O)C2)cc1 (stereo unspecified) | -6 | 5 | nt | 6 | 2
O=C(CSc1nc2cc(S(=O)(=O)N3CCOCC3)ccc2o1)Nc1c(F)cccc1F | -32* | -12 | -11 | 6 | -3
Cc1ccc(CSC2=Nc3ccccc3C3=NC(CC(=O)NCc4ccc5c(c4)OCO5)C(=O)N23)cc1 (stereo unspecified) | -61* | -9 | nt | 6 | 1
CC(CN1CCCCC1)OC(=O)c1cccc(F)c1 (stereo unspecified) | 7 | -24 | -51* | 1 | 2
COc1ccc(NS(=O)(=O)c2ccc3c(c2)NC(=O)CCS3)c(OC)c1 | -22 | 6 | nt | 10 | -5
Cc1ccc(NC(=O)c2cc(-n3cnnc3)ccc2Cl)cc1 | 1 | 15 | -28 | -1 | -3
O=C(Nc1cccc(S(=O)(=O)C(F)F)c1)c1ccc(Cl)c(S(=O)(=O)N2CCOCC2)c1 | -34* | -12 | 0 | 10 | -2
CN(C)C1(CNC(=O)COc2ccc(C(C)(C)C)cc2)CCCCC1 | 0 | -16 | nt | 15 | -1
O=C(CSc1nc(NS(=O)(=O)c2ccccc2)cc(=O)[nH]1)Nc1cccc(C(F)(F)F)c1 | -3 | -1 | -11 | 3 | -2
OCC1(CC2CCCCO2)CCN(Cc2nc3ccccc3[nH]2)CC1 (stereo unspecified) | -14 | -5 | -2 | -1 | 0
CCc1ccccc1NS(=O)(=O)c1ccc2c(c1)CCN2C(=O)C1CC1 | -3 | 6 | nt | 10 | 1
COc1ccccc1-c1cccc(-c2nc(C(=O)Nc3nccs3)cc3c2[C@@H](CCO)N(C(C)=O)C3)c1 | nt | -13 | 20 | nt | nt
CC(=O)c1ccc(OC(=O)c2ccc(Br)o2)cc1 | -16 | 1 | 5 | 59* | -4
COc1ccc(CSCCNC(=S)Nc2ccccc2)cc1Cl | -33* | -6 | -12 | 18 | -8
COc1ccccc1Oc1ccc(N2CC(C(=O)OCC(=O)c3ccccc3)CC2=O)cc1 (stereo unspecified) | -30* | 2 | -3 | 5 | -13
O=C(CSc1ncnc2sccc12)Nc1ccccc1 | -61* | -4 | -4 | 7 | -9
CN(C)C(CNc1ccc(C(F)(F)F)cn1)c1ccccc1 (stereo unspecified) | 3 | -15 | -59* | 8 | -7
COc1ccc(CCNC(=O)CN(c2ccccc2OC)S(=O)(=O)c2ccc(C)cc2)cc1 | -36*! | 4 | 16 | 37*! | 5
O=C(Nc1nnc(S(=O)(=O)N2CCCc3ccccc32)s1)c1cccc(Cl)c1 | 5 | -4 | nt | 0 | 0
O=[N+]([O-])c1cc2c(c(CSc3nnnn3-c3ccc(O)cc3)c1)OCOC2 | -33* | 4 | 25 | 3 | -5
Cc1ccc(CN(C)C(=O)c2cccc(S(=O)(=O)N3CCc4ccccc43)c2)cc1 | nt | -19 | -52* | nt | nt
Cc1nnc(SCCn2c(N3CCC(C)CC3)nc3c2c(=O)[nH]c(=O)n3C)s1 | -60* | -13 | 7 | 1 | -9
Cc1nc(N2CCN(Cc3ccc4c(c3)OCO4)CC2)nc2c1C(=O)CC(c1ccco1)C2 (stereo unspecified) | -5 | -51 | -72* | 3 | 0

Screening results from PubChem BioAssay.
